The text below walks through data of ChEMBL document CHEMBL2218924, “A broad activity screen in support of a chemogenomic map for kinase signalling research and drug discovery” (Biochem J, 2013).

Assay [1] concerns the target T1, Serine/threonine-protein kinase TBK1 (Homo sapiens) (UniProt Q9UHD2).
T1 sequence (whole entry): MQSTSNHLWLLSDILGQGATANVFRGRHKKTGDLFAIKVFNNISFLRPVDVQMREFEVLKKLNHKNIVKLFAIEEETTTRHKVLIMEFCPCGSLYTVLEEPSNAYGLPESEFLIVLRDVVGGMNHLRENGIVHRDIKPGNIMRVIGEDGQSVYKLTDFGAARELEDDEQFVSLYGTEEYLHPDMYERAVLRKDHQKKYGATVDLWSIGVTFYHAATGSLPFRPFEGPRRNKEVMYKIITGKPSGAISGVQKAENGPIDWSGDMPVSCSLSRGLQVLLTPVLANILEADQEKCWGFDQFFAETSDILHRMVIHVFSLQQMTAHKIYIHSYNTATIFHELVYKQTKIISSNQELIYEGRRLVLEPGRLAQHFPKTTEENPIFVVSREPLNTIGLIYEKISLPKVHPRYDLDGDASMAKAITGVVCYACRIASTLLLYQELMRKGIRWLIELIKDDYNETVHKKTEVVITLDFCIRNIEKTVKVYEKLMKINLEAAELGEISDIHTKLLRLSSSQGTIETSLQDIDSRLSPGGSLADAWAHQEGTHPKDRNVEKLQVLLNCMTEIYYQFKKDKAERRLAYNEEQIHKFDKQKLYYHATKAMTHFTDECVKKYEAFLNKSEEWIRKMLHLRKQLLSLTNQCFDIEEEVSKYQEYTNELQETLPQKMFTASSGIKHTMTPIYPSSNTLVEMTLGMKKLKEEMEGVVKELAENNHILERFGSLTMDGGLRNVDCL
As to conditions: at 10 µM.

The target in assay [2] is T2, TGF-beta receptor type-1 (Homo sapiens) (UniProt P36897).
T2 sequence (whole entry): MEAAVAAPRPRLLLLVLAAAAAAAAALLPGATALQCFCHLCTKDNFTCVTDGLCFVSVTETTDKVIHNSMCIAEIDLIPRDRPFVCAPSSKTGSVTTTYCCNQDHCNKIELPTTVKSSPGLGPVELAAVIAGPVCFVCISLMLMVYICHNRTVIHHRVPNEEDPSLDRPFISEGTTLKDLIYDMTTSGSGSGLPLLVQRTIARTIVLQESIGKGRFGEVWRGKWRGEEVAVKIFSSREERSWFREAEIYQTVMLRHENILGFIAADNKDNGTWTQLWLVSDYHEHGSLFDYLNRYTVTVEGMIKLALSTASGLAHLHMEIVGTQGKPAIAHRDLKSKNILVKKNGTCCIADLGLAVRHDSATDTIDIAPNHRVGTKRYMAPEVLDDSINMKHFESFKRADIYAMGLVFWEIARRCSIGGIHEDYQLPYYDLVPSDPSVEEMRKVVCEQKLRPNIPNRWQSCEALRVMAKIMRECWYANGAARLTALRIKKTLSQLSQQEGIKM
Particulars: at 1 µM.

The target in assay [3] is T2, TGF-beta receptor type-1 (Homo sapiens). As to conditions: at 10 µM.
The target in assay [4] is Insulin-like growth factor 1 receptor (Homo sapiens) (UniProt P08069). Particulars: at 1 µM.
Assay [5] shares this target. As to conditions: at 10 µM.
Assay [6] deals with T3, Inhibitor of nuclear factor kappa-B kinase subunit alpha (Homo sapiens) (UniProt O15111).
T3 sequence (whole entry): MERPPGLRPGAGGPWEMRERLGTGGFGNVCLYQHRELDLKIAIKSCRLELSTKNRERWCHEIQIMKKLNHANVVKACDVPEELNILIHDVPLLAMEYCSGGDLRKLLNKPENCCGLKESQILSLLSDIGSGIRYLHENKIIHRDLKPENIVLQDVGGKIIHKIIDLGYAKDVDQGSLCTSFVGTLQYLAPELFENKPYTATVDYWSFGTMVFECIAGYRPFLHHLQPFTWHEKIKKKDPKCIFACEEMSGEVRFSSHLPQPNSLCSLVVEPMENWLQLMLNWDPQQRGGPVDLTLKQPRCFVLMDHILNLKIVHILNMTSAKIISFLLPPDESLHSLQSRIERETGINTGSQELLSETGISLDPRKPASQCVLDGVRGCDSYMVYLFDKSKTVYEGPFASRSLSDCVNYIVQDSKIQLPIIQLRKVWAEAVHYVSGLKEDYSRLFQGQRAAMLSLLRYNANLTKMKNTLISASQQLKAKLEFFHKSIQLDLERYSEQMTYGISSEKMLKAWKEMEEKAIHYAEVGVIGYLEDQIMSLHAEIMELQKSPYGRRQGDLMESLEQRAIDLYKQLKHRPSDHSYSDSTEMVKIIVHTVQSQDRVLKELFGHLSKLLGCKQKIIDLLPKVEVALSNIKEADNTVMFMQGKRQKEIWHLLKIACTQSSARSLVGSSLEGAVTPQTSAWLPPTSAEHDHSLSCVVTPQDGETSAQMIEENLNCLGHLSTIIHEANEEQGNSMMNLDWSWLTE
As to conditions: at 1 µM.

Assay [7] deals with T3, Inhibitor of nuclear factor kappa-B kinase subunit alpha (Homo sapiens). Particulars: at 10 µM.
The target of assay [8] is T4, Inhibitor of nuclear factor kappa-B kinase subunit beta (Homo sapiens) (UniProt O14920).
T4 sequence (whole entry): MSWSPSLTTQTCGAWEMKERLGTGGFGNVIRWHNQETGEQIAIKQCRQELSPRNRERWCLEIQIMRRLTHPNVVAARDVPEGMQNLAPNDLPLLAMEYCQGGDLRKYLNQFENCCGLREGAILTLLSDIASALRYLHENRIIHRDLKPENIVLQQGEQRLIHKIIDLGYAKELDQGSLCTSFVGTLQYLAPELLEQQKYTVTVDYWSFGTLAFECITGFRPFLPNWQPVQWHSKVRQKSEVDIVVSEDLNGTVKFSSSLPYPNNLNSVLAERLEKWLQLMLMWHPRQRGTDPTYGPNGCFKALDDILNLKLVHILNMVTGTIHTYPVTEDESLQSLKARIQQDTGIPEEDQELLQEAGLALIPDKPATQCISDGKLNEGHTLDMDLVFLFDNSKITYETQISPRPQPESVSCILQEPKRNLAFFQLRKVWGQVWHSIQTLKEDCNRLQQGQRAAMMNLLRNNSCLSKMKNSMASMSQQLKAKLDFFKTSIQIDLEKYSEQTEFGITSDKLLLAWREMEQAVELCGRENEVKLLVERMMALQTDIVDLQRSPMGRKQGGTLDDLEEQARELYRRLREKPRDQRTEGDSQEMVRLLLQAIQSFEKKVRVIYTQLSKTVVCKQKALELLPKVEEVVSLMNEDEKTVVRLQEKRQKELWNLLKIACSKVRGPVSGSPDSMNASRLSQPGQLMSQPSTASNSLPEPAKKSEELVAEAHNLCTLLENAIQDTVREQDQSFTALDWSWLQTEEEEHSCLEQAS
Particulars: at 1 µM.

Assay [9] deals with T4, Inhibitor of nuclear factor kappa-B kinase subunit beta (Homo sapiens). Particulars: at 10 µM.
In assay [10] the target is Insulin receptor (Homo sapiens) (UniProt P06213). Particulars: at 1 µM.
Chain of Insulin receptor (Homo sapiens) (P06213 28-758 limits assumed): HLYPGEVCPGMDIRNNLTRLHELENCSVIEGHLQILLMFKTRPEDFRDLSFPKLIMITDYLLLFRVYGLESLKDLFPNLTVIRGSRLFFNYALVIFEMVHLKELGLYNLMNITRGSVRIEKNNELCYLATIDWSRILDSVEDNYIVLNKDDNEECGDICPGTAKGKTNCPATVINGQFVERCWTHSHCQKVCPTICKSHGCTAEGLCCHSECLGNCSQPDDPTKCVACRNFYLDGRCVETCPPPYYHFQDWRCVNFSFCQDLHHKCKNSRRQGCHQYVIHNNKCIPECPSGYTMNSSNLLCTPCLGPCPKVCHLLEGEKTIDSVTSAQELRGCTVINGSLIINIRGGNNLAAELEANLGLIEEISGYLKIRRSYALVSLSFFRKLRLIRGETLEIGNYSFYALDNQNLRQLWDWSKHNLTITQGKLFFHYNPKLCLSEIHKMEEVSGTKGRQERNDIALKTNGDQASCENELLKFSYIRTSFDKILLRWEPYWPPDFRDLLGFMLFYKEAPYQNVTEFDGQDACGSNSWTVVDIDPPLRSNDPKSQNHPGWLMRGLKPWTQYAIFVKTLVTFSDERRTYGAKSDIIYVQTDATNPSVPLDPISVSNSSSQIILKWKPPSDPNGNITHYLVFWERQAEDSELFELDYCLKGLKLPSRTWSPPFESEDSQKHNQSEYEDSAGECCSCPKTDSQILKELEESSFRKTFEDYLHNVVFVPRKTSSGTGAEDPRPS
Chain of Insulin receptor (Homo sapiens) (P06213 763-1382 limits assumed): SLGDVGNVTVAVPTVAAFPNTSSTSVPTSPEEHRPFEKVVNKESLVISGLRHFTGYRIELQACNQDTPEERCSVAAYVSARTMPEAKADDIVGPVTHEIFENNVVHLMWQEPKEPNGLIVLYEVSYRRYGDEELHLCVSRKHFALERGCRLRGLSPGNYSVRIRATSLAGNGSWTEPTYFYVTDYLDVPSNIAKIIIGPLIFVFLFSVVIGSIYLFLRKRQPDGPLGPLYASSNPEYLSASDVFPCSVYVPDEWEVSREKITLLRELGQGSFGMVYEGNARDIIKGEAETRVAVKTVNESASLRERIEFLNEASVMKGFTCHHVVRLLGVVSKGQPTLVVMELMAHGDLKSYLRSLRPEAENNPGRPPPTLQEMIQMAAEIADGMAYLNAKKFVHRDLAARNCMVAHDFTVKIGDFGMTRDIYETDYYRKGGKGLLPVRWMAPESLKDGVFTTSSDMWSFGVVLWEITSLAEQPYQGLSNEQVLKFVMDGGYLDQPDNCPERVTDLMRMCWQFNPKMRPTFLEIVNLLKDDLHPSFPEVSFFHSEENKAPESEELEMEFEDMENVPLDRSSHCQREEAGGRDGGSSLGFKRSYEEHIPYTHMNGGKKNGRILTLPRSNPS

Chain of Insulin-like growth factor 1 receptor (Homo sapiens) (P08069 31-736 limits assumed): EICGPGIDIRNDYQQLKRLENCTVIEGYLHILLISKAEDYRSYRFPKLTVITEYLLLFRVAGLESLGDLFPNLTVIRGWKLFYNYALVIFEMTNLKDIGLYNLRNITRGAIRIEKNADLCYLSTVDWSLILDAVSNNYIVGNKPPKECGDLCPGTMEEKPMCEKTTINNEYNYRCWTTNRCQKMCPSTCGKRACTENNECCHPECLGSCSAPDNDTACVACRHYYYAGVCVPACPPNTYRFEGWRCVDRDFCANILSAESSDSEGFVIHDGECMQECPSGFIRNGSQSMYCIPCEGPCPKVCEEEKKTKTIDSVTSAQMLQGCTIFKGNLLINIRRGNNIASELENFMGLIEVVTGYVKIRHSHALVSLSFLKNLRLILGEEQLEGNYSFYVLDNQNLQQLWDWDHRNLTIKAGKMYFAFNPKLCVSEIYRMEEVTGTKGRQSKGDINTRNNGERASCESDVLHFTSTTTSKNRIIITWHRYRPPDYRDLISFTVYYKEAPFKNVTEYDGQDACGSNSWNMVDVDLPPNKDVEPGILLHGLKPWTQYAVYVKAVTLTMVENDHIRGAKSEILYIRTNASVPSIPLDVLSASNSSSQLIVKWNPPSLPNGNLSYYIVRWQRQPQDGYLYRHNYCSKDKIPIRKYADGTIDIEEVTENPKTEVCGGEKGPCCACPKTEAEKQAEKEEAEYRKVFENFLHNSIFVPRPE
Chain of Insulin-like growth factor 1 receptor (Homo sapiens) (P08069 741-1367 limits assumed): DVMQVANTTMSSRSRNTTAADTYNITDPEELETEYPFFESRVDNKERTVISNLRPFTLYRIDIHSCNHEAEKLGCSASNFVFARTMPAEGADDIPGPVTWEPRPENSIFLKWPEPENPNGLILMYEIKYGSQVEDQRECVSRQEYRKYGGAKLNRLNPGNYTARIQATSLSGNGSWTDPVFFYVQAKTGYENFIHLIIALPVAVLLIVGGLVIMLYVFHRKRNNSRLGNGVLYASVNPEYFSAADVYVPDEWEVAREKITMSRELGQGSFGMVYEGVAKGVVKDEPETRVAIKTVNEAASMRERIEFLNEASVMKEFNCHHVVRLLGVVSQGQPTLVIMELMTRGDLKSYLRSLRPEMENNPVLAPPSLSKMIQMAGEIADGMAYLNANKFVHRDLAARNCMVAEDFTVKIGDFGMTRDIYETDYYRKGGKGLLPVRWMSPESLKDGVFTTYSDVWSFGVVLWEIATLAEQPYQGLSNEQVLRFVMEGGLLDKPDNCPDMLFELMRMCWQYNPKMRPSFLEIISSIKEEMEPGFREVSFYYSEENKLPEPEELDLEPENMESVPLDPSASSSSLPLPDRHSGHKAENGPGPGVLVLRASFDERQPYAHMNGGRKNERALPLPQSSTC

Take `O=C(Nc1cccc(Nc2cc(Nc3cccc(C(F)(F)F)c3)ncn2)c1)C1CC1`: the residual activity amounted to 61% in [1]; 89% in assay [2]; 77% in assay [3]; 98% in assay [4]; 89% in [5]; 108% in assay [6]. The residual activity is 125% in assay [7], 99% in [8], 96% in assay [9] and 105% in assay [10].
